Compound activity: PubChem BioAssay, National Center for Advancing Translational Sciences (NCATS)
An excerpt weighted towards active compounds, which were near 2.4% of everything screened.
D2 ag-1: agonists of human D2 dopamine receptor (beta-arrestin). DiscoveRx PathHunter D2 beta-arrestin, luminescence, 90 min; 100% = 57 uM dopamine signal. hit rate 0.084% among 360,000. AID 624465. activation, % (test concentration not listed); in the data active means activation above about 40%; inconclusive means between about 15% and that limit
Target sequence (P14416 whole entry, looked up): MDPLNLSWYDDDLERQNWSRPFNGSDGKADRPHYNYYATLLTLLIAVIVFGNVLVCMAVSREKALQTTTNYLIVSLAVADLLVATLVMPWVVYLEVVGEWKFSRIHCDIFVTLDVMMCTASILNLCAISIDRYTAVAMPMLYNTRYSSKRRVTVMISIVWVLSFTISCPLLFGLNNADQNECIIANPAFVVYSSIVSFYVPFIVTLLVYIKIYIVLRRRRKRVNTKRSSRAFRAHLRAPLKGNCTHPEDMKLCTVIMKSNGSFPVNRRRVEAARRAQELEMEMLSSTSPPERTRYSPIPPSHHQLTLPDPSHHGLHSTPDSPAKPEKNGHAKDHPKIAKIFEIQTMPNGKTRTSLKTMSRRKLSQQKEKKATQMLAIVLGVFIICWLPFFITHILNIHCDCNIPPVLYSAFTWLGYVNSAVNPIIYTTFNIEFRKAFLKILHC
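DiscoveRx PathHunter D2 beta-arrestin cells (2,100/well) attached overnight, then compound-stimulated 90 min at 37 C in HBSS/10 mM HEPES/0.1% Tween-20 buffer; beta-galactosidase complementation read by luminescence after 1 h at ambient temperature. Dopamine 57 uM final (EC100) as control.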
D2 PAM-1: D2 dopamine receptor (human) potentiation; P14416; HEK293 T-REx D2, calcium flux, EC20 dopamine potentiation; potentiation, % at 10 µM; hit rate 0.34% among 340,000; AID 485347;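 active means potentiation over 3 SD above the plate norm, cut at about 30% in these data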
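Cells plated with tetracycline inducer and held overnight at 30 C; calcium dye loaded 30–90 min at room temperature; baseline taken, compound added and read 180 s; EC20 dopamine then added and read 180 s.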
D2 antag: D2 dopamine receptor (human) antagonism. inhibition, % at 10 µM. P14416. hit rate 2% among 340,000. HEK293 TREx D2 cells, calcium flux, dopamine EC80; in the data active means inhibition above about 30%; inactive means below that, where a call was filed
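Dopamine at EC80 is the agonist stimulus; test compounds precede it by 180 s. Calcium flux read kinetically in a force-coupled, inducible HEK293 T-REx D2 cell line.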
D2 PAM-2: positive allosteric modulators of human D2 dopamine receptor. DiscoveRx D2 beta-arrestin cells, luminescence, 90 min; 100% = 57 uM dopamine signal. hit rate 0.23% among 360,000. potentiation, % (test concentration not listed). P14416. AID 624464; in the data active means potentiation above about 50%; inconclusive means mostly about 30% to 49%
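D2 cells co-treated with compound plus 50 nM dopamine (EC20) for 90 min at 37 deg C to detect potentiation. Beta-arrestin recruitment was read as enzyme-fragment luminescence after 1 h at ambient temperature. Full response was set by 57 uM dopamine.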
D2 ag-2: D2 dopamine receptor (human) agonism | hit rate 0.53% among 340,000 | AID 485358 | HEK293 T-REx D2 cells, calcium flux agonist mode | activation, % at 2 µM | P14416;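 active means activation over 3 SD above normal in the single-dose calcium agonist read, cut at about 30% in these data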
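Tetracycline-induced HEK293 T-REx cells with force-coupled D2 receptor, plated overnight at 30 C, loaded with no-wash calcium dye. After a 10 s baseline, compound was pin-added and calcium flux read kinetically for 180 s; calcium rises flagged agonists.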
Of the large screens only hits and unclear results are named; the others gave an inactive call.

CCN(CC(=O)Nc1ccc2c(c1)OCCO2)C(=O)COc1cc(C)ccc1Cl	D2 antag 33
Cc1sc2nc(CSc3ccccc3)nc(NCCN(C)C)c2c1C	none
CN(CC(=O)Nc1cccc(F)c1)CC(=O)N1CCc2ccccc21	none
COC(=O)c1sccc1NC(=S)N1CCC(C(N)=O)CC1	D2 antag 36.5
Cc1cc(C)cc(NC(=O)Cc2csc(COc3cccc(C)c3)n2)c1	none (no result: D2 ag-1, D2 antag, D2 PAM-2)
O=C(CN1C(=O)COc2ccc(S(=O)(=O)N3CCOCC3)cc21)N1CCN(c2ccc(F)cc2)CC1	none (no result: D2 ag-1, D2 antag, D2 PAM-2)
O=C(c1cc(COc2ccc(F)cc2F)on1)N1CC[C@@H]2CCCC[C@H]2C1	D2 PAM-2 63.6
Cc1cc(C)cc(NC(=O)c2cc(S(=O)(=O)N3CCc4ccccc43)cn2C)c1	none (no result: D2 ag-1, D2 antag, D2 PAM-2)
CCOCCn1c(SC(C)C(C)=O)nc2c1c(=O)[nH]c(=O)n2C (stereo not drawn)	none
COc1ccc(/C=C/C(=O)N[C@H](C(=O)O)C(C)C)cc1	none
Cc1nc(/N=C(\N)NC(=O)N2c3ccccc3Sc3ccccc32)nc2ccccc12	D2 PAM-2 55
NC(=O)C1=C[C@H](c2ccc3c(c2)OCO3)C[C@H](OCc2ccc(CO)cc2)O1	D2 antag 33
Cc1ccc(-n2nc3c(c2NC(=O)CC(C)C)CS(=O)(=O)C3)c(C)c1	none
O=C(O)c1n[nH]c2c1CCCC2	D2 antag 56.9
O=S1(=O)CCN(OCc2ccc(Cl)cc2)CC1	none
CCN(CC(=O)Nc1ccc(OC)cc1)C(=O)c1ccc(OCc2c(C)noc2C)cc1	none (no result: D2 PAM-1, D2 antag, D2 ag-2)
COC(=O)CC(NS(=O)(=O)c1cccs1)c1cccc2ccccc12 (stereo not drawn)	D2 antag 46
O=C(CCC1CCCCC1)NCCN1C2=NC[C@@H](Cc3ccccc3)N2C[C@H]1Cc1ccc(O)cc1	D2 antag 51
FC(F)(F)c1nc(-c2ccncc2)ncc1-c1nnnn1-c1ccccc1	D2 antag 58
CC(C)(C)N(Cc1ccccc1)C(=O)COC(=O)C1CCN(c2ccc(C(F)(F)F)cn2)CC1	D2 PAM-1 59.1
COc1cccc(N2CCN(C3C(=O)c4ccccc4N3C(C)=O)CC2)c1 (stereo not drawn)	none (no result: D2 ag-1, D2 antag, D2 PAM-2)
COc1ccc(C(=O)NCCn2cc(SCC(=O)Nc3ccc(F)cc3)c3ccccc32)cc1	none (no result: D2 ag-1, D2 antag, D2 PAM-2)
COc1cc(/C=N/NC(=O)c2ccc(N(C)S(=O)(=O)c3ccccc3)cc2)cc(OC)c1OC	none
CNc1cc(-c2cccc(C(=O)N3CCOCC3)c2)ncn1	none (no result: D2 PAM-1, D2 antag, D2 ag-2)
COCCN(C(=O)C1=COCCO1)c1c(N)n(Cc2ccccc2)c(=O)[nH]c1=O	none
O=C(NCC(F)(F)F)c1[nH]c(C(F)(F)F)nc1-c1ccccc1	none (no result: D2 PAM-1, D2 antag, D2 ag-2)
CC(C)c1ccc(NC(=O)[C@H](NC(=O)[C@@H]2Cc3ccccc3CN2)c2ccccc2)cc1	D2 antag 33
CCn1c(NC(=O)/C=C/c2ccc(F)cc2)nc2ccccc21	none
CCc1ccc2oc(-c3ccc(NC(=O)c4cccc(Cl)c4Cl)cc3)nc2c1	none (no result: D2 ag-1, D2 antag, D2 PAM-2)
Cc1ccc(S(=O)(=O)N2CCOCC2)cc1C(=O)OC1CCOC1=O (stereo not drawn)	D2 antag 41
O=C(C=NNc1ccccc1)c1ccccc1	none (no result: D2 PAM-1, D2 antag, D2 ag-2)
CCC(C)C(NC(N)=O)C(=O)NC1CCC(C)CC1 (stereo not drawn)	D2 antag 33 (no result: D2 ag-1, D2 PAM-2)
CC1=C/C(=N\OS(=O)(=O)c2ccccc2)C(C(C)C)=CC1=O	D2 ag-1 49.0, D2 PAM-2 114.3
CC(=O)c1sc(N/N=C\c2c(O)ccc3ccccc23)nc1C	none (no result: D2 PAM-1, D2 antag, D2 ag-2)
CC1Cc2ccccc2N1C(=O)COC(=O)c1ccco1 (stereo not drawn)	none (no result: D2 PAM-1, D2 antag, D2 ag-2)
COc1ccccc1CN1CC(C(=O)NCCN(C)CCc2ccccc2)CCC1=O (stereo not drawn)	D2 ag-2 46
Cc1ccc(C(=O)NCCSC(C)(C)C)cc1	none
COc1ccc(-c2nc(CN3CCC(c4ccccc4)CC3)c(C)o2)cc1OC	D2 antag 44
Cc1ccc(C)c(OCCC(=O)N2CCN(S(=O)(=O)c3cc(C)ccc3C)CC2)c1	none
COc1ccccc1N1CCN(Cc2ccc(C(=O)O)cc2)CC1	none
OC(CNCCc1ccc(C(F)(F)F)cc1)COC(c1ccccc1)c1ccccc1 (stereo not drawn)	D2 antag 31.0
O=C(COC(=O)c1ccccc1-c1nc2ccccc2s1)NC1CCS(=O)(=O)C1 (stereo not drawn)	D2 antag 32
COc1ccc(-n2nnnc2SCC(=O)c2cccc(OC)c2)cc1	none
COCC1CCN(C(=O)c2ccc3oc(CCCc4ccccc4)nc3c2)C1 (stereo not drawn)	D2 PAM-1 44.5
N#Cc1ccc(Oc2ncccn2)cc1	none (no result: D2 PAM-1, D2 antag, D2 ag-2)
c1ccc2c(CN3CCSCC3)cccc2c1	none
COCCN(C(=O)CCC(=O)Nc1cc(C)on1)C(C(=O)NC(C)(C)C)c1ccccc1Cl (stereo not drawn)	D2 antag 45.3 (no result: D2 PAM-1)
N/C(=N\OC(=O)c1ccco1)c1ccc(Br)cc1	D2 PAM-2 52.0
N/C(=N\OC(=O)c1ccccc1)C(Cc1ccccc1)C(=O)NOC(=O)c1ccccc1 (stereo not drawn)	none (no result: D2 PAM-1, D2 antag, D2 ag-2)
COc1ccc(-[n+]2c(C)cc(/C=C3\Sc4ccccc4N3C)cc2C)cc1	D2 antag 48, D2 ag-2 55
O=C(NCCN1CCc2ccccc2C1)C1CC(=O)N(C2CCCC2)C1 (stereo not drawn)	D2 antag 32.6
CCCN(CCC)C(=O)Cn1c(=O)n(-c2ccc(OC)cc2OC)c(=O)c2c3c(sc21)CCC3	none (no result: D2 ag-1, D2 antag, D2 PAM-2)
OCCC1CN(Cc2cccc(-n3cccn3)c2)CCN1Cc1ccccc1 (stereo not drawn)	D2 antag 58
Cc1ccc2oc(=O)cc(CN3CCN(Cc4ccccc4)CC3)c2c1	D2 antag 52
O=C(O)c1ccc([N+](=O)[O-])cc1	none (no result: D2 PAM-1, D2 antag, D2 ag-2)
CCc1ccccc1NC(=O)c1sc2nc3n(c(=O)c2c1C)CCC3	none (no result: D2 ag-1, D2 antag, D2 PAM-2)
CC1CCCC(C)N1C(=O)CN1C(=O)C(C)(C)Oc2ccc(C(=O)NC3CCCCC3)cc21 (stereo not drawn)	none
O=c1cc2oc3cc(O)c(O)cc3c(-c3ccccc3[N+](=O)[O-])c-2cc1O	D2 antag 31
Brc1ccccc1OCCNCc1ccccc1	D2 antag 94
CCOC(=O)N1CCN(CC(O)COc2ccc(C(C)C)c(C)c2)CC1 (stereo not drawn)	D2 ag-2 31
CCOC(=O)c1c(NC(=O)CSc2ncn[nH]2)sc(C)c1C	D2 antag 38.1
COCCCN(C(=S)Nc1cccc(Cl)c1)C(C)c1ccncc1 (stereo not drawn)	D2 antag 30
CCCCOC(=O)/C=C/c1ccc(OC(=O)OC)c(OC(=O)OC)c1	D2 antag 74
CCOC(=O)N1CCN(Cc2cccs2)CC1	D2 ag-1 inconclusive, D2 ag-2 38
O=C(NCc1ccc2c(c1)OCO2)C1CCC(CNS(=O)(=O)c2cccc3nsnc23)CC1 (stereo not drawn)	D2 antag 35.0
CCN(CC)CCCNC(=O)c1ccccc1NC(=O)C1=CSCCO1	none (no result: D2 PAM-1, D2 antag, D2 ag-2)
O=C(c1ccc(NS(=O)(=O)c2ccccc2)cc1)N1CCN(c2ccccc2)CC1	none
